The source of these data is PubChem BioAssay (NCATS).

Values joined by “and” are separate entries in the source; they are usually repeats but may differ in a detail not shown here. Identical values can stand only once. Records with an inconclusive call do not appear. Active and inactive are the calls of the source. Unless noted, calls follow the shape of the dose curve; as a rule, active = well fitted curve in the direction sought with a large enough effect; inconclusive = small, poorly fitted or top-dose-only effect, or another doubt; inactive = no such curve, though single readings can be large; an effect the other way counts as inactive or inconclusive.

Test [1] deals with Alpha-galactosidase A (Homo sapiens) (UniProt P06280). The experiment in a line: Counterscreen for Glucocerebrosidase Inhibitors: qHTS Assay for Human alpha-Galactosidase at pH 4.5 (AID 992). Also: 0% is about no effect. An outline of the steps: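 Concentration-response curves (0.7 nM to 77 uM final) were modeled with the Hill equation to give AC50. Reactions: 2 nM enzyme, 80 uM fluorogenic alpha-galactoside, pH 4.5 citric acid buffer, 20 min, room temperature.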
Chain of Alpha-galactosidase A (Homo sapiens) (P06280 whole entry, looked up): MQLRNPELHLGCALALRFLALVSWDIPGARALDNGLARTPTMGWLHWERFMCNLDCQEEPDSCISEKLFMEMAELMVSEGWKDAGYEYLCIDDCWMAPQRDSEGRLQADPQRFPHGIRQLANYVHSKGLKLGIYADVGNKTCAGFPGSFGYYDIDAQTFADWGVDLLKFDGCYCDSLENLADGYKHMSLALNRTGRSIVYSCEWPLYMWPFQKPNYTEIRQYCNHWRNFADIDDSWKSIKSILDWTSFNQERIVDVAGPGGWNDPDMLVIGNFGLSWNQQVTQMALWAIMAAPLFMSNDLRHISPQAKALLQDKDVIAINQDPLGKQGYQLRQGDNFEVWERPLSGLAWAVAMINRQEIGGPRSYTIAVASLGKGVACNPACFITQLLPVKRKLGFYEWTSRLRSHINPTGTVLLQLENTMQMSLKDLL

The target in test [2] is alpha-glucosidase (Oryza sativa, rice) (UniProt Q653V4). The experiment in a line: Counterscreen for Glucocerebrosidase Inhibitors: qHTS Assay for Rice alpha-Glucosidase at pH 5.0 (AID 997).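 Also: 0% = full activity with enzyme and -100% = basal without enzyme.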 An outline of the steps:
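Rice alpha-glucosidase (4 nM final) with 400 uM 4-methylumbelliferyl-alpha-D-glucopyranoside in citrate buffer pH 5.0, 20 min at room temperature, stopped at pH 10; fluorescence 365/440 nm, compounds 0.7 nM–77 uM, AC50 from Hill fits.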

The target in test [3] is Alpha-galactosidase (Coffea arabica) (UniProt Q42656). The experiment in a line: Counterscreen for Glucocerebrosidase Inhibitors: qHTS Assay for Coffee Bean alpha-Galactosidase at pH 5.9 (AID 998).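 Also: plate controls were uninhibited enzyme for no effect and no-enzyme basal signal for full effect.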 An outline of the steps: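 Compounds were titrated from 0.7 nM to 77 uM against green coffee bean alpha-galactosidase (2 nM) using 80 uM fluorogenic 4-methylumbelliferyl substrate. After 20 min at room temperature, reactions were stopped at pH 10 and read by fluorescence.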
Chain of Alpha-galactosidase (Coffea arabica) (Q42656 whole entry, looked up): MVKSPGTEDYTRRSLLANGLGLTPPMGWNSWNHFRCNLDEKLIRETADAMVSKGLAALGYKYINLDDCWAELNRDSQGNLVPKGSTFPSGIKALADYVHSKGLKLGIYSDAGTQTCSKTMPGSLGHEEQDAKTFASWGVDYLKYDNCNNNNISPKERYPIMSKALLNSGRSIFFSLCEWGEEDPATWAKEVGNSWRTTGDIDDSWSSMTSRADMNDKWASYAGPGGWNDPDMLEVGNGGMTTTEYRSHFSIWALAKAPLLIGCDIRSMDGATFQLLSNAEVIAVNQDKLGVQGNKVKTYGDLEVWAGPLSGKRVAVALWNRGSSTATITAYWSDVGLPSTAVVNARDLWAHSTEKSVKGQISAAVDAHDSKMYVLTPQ

The nature of test [4]: Validation of Assay for Modulators of Lamin A Splicing (AID 1459; active = well fitted curve in the direction sought with a large enough effect in the signal ratio; the % refers to the signal ratio;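 also: cells exposed to compound for two days before reading; 0% is about no effect; ratio rise marks activators and ratio drop marks inhibitors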). An outline of the steps:
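Splicing correction is reported by an EGFP-containing lamin A minigene in stably transfected S3 HeLa cells, while DsRed2 controls for viability and nonspecific signal. Cells are exposed to compounds for 48 hrs before the GFP over RFP ratio is taken.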

Test [5] in a line: qHTS Assay for Lipid Storage Modulators (AID 1519; calls by dose curve; as to activity change, negative = inhibition: % is scaled to controls: 0 for no effect and ±100 for the full control effect). Conditions: Drosophila S3 cells, BODIPY lipid droplet/cell ratio, laser cytometry, cells loaded with oleic acid. An outline of the steps:
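Cells seeded at 5,000 per well were treated with compounds over a concentration series and loaded with oleic acid (400 uM, as added). Lipid droplet fluorescence (488 nm excitation, 500-530 nm channel) was read by laser-scanning cytometry and normalized to 20 uM Triacsin C.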

Test [6] addresses DNA repair nuclease/redox regulator APEX1 (Homo sapiens) (UniProt P27695). The experiment in a line: qHTS Validation Assay for Inhibitors of the Human Apurinic/apyrimidinic Endonuclease 1 (APE1) (AID 1705; also: potency is read from the fitted curve at half-maximal effect;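 as to activity change, negative = inhibition: TAMRA fluorescence gain over two minutes as APE1 cuts a quenched THF abasic duplex; % is scaled to controls: 0 for no effect and ±100 for the full control effect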). An outline of the steps:
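Endonuclease activity of human APE1 is followed as dequenching when the enzyme incises a tetrahydrofuran abasic site in a short duplex labelled 5'-TAMRA/3'-BHQ-2 (50 nM final), after 15 min enzyme–compound preincubation at room temperature.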

Test [7] is described as follows: Counterscreen for APE1 Inhibitors: Fluorescent Dye Displacement Validation Assay (AID 1707).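 Also: plate controls were ThO with dsDNA and no compound for no effect and ThO without dsDNA for full effect.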 The method in brief:
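Assay buffer: Tris-HCl pH7.5 with 50mM NaCl, 2 mM MgCl2, 0.01% Tween-20. Dye 250 nM, duplex 50 nM final. Readout: decrease in ThO endpoint fluorescence, 480 nm excitation, 540 nm emission.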

Test [8] has as its target Endonuclease 4 (Escherichia coli (strain K12)) (UniProt P0A6C1). The experiment in a line: Counterscreen for APE1 Inhibitors: qHTS Validation Assay for Inhibitors of Endonuclease IV (AID 1708). Also: % is scaled to controls: 0 for no effect and ±100 for the full control effect. The method in brief: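 qHTS concentration-response format; LOPAC1280 tested under APE1-screen conditions. 2 nM enzyme, 15 min compound preincubation at RT, then 50 nM TAMRA/BHQ-2 abasic substrate; kinetic fluorescence read, three reads at 60 s intervals.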

Test [9] can be described thus: qHTS for differential inhibitors of proliferation of Plasmodium falciparum line 7G8 (AID 1815).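 Also: parasite growth measured after three days of incubation.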 Also: potency is read from the fitted curve at half-maximal effect.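 As to activity change, negative = inhibition: plate controls were vehicle wells for no effect and reference inhibitor wells for full effect.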
Setting [10] is: measured here: cell count channel max response.
[11] abbreviates: measured here: lipid channel max response.

Chain of DNA repair nuclease/redox regulator APEX1 (Homo sapiens) (P27695 whole entry, looked up): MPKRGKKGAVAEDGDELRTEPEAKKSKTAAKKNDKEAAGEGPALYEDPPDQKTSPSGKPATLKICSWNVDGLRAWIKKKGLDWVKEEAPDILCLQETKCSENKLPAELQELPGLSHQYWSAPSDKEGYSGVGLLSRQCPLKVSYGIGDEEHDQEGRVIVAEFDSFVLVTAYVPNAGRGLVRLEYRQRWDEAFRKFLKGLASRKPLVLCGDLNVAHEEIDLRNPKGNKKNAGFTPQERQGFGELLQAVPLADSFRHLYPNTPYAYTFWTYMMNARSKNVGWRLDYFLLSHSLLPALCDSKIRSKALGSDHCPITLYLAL

On to `O=C(O)CC[N+](=O)[O-]`, for which the result in test [1], in test [2], in test [3] and in [4] was inactive. In addition, the activity change, negative = inhibition in [5] (at 57.5 µM (top of the series)) is 1.53% (inactive) and -0.853% (inactive). For the same compound, the max response was 11.6% and 14.1% in test [5] (setting [10]); 18.9% and 15.4% in [5] (setting [11]). Besides, the Potency result in [6], in test [7], in test [8] and in test [9] was “inactive” throughout.
Take `CS(=N)(=O)CC[C@H](N)C(=O)O` (some centres not stated): in test [4], the compound was called inactive. Moreover, the activity change, negative = inhibition in test [5] (at 57.5 µM (top of the series)) was -1.65% (inactive). In addition, the max response in test [5] (setting [10]) turned out to be 43.8%; in test [5] (setting [11]), 40.4%. Also, the Potency result in test [6], in [7] and in test [9] was “inactive” each time.
For `CC(C)NC(C)Cc1ccc(I)cc1` (configuration not stated), the compound was classed as inactive in test [4]. Besides, the Potency was 39.8 µM (active) in test [6] and 10 µM (active) in test [9]. Moreover, the Potency entry in [7] and in [8] was “inactive” each time.
Consider `O=C(O)Cc1cnc[nH]1`, for which the compound was called inactive in test [1], in test [2], in [3] and in [4]. Further, the activity change, negative = inhibition in [5] (at 57.5 µM (top of the series)) was -0.977% (inactive). Further, the max response is 21.8% in test [5] (setting [10]) and 19% in test [5] (setting [11]). For the same compound, the Potency result in test [6], in test [7] and in test [9] was “inactive” in each case.
With `O=C(O)[C@@H]1CCN1`, the compound was classed as inactive in [4]. Besides, in test [5] (at 57.5 µM (top of the series)), the activity change, negative = inhibition was 1.64% (inactive). Further, the values for the max response in test [5] (setting [10]) and in test [5] (setting [11]) were -13.5% and -13.6%, respectively. For the same compound, the Potency entry in test [6], in test [7], in test [8] and in test [9] was “inactive” throughout.
For `C[C@]12CCC3C(CC[C@H]4C[C@H](O)CC[C@]34C)C1CC[C@@H]2C(=O)CO` (some centres not stated), the compound was classed as inactive in test [4]. Also, the Potency entry in test [6], in test [7] and in test [8] was “inactive” throughout. The Potency in [9] was 7.94 µM (active).
Take `Cn1cnc(CCN)c1`: the compound was called inactive in [1], in test [2], in test [3] and in [4]. The activity change, negative = inhibition in test [5] (at 57.5 µM (top of the series)) was 1.27% (inactive). Further, the values for the max response in [5] (setting [10]) and in [5] (setting [11]) were 34.2% and 35.2%, respectively. Moreover, the Potency entry in test [6], in test [7], in test [8] and in [9] was “inactive” throughout.
Take `c1ccc2sc(C3(N4CCCCC4)CCCCC3)cc2c1`: the call in test [1], in test [2], in test [3] and in test [4] was inactive. In [5] (at 57.5 µM (top of the series)), the activity change, negative = inhibition is -6.45% (inactive) and -1.27% (inactive). Moreover, the max response in test [5] (setting [10]) was -3.55% and -30.8%; in [5] (setting [11]), 4.98% and -30.4%. The Potency result in test [6], in test [7] and in test [8] was “inactive” in each case. In addition, in [9], the Potency is 10 µM (active).
`Oc1ccc2c3c1O[C@H]1c4[nH]c5c(c4C[C@@]4(O)[C@@H](C2)N(CC2CC2)CC[C@]314)C[C@@]1(O)[C@H]2Cc3ccc(O)c4c3[C@@]1(CCN2CC1CC1)[C@H]5O4`: in [4], the compound was called inactive. In addition, the activity change, negative = inhibition in [5] (at 57.5 µM (top of the series)) is -0.289% (inactive). In addition, the results for the max response in test [5] (setting [10]) and in test [5] (setting [11]) were -23.9% and -23.6%, respectively. The Potency entry in [6] and in test [7] was “inactive” throughout.
On to `NCCc1c[nH]c2ccccc12`, for which the compound was called inactive in test [1], in [2], in test [3] and in test [4]. Further, the activity change, negative = inhibition in test [5] (at 57.5 µM (top of the series)) was 5.62% (inactive). Moreover, the values for the max response in [5] (setting [10]) and in test [5] (setting [11]) were 8.58% and 17.6%, respectively. Also, the Potency result in test [6], in [7] and in [8] was “inactive” each time.
On to `O=c1cccc2n1CC1CNC[C@H]2C1`, for which the activity change, negative = inhibition in test [5] (at 25.7 µM (top of the series)) was -2.83% (inactive). The results for the max response in test [5] (setting [10]) and in [5] (setting [11]) were -1.29% and -2.58%, respectively.
